Experiment in all cases: NCI-60 one-dose screen, 48 h (100 = growth as untreated, 0 = no growth, -100 = all killed)
Conditions in all cases: 10 µM unless noted

In test [1] the test system is NCI-H23 lung.
For test [2], the system named is NCI-H226 lung.
The test system of test [3] is NCI-H322M lung.
The test system of test [4] is HOP-62 NSCLC.
In test [5] the test system is NCI-H460 lung.
The subject of test [6] is HOP-92 NSCLC.
For test [7], the system named is NCI-H522 lung.
The subject of test [8] is A549/ATCC NSCLC.
The test system of test [9] is 786-0 renal.
The subject of test [10] is COLO 205 colon.
Test [11] concerns DU-145 prostate.
Test [12] deals with K-562 leukemia.
Test [13] concerns MALME-3M melanoma.
Test [14] relates to MDA-MB-231 breast.
The test system of test [15] is RXF 393 renal.
Test [16] deals with SF-268 CNS.
In test [17] the test system is SF-295 CNS.
Test [18] relates to SF-539 CNS.
For test [19], the system named is UACC-257 melanoma.
Test [20] deals with M14 melanoma.

The panel holds about 83,000 compounds, 20% with a hit somewhere; the sample as a whole holds those more often.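 How to read the values: 0–100, growth inhibition (40 = 60% inhibited); 0, no net growth; -100 to 0, cell death (-40 = 40% of starting cells died; -100 = all dead).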 A number with no mark means an inactive call. Calls of active or inactive are those of the source. Rule for the calls: active = growth percent below 10; inactive = the rest.

Regarding `Cc1cc2nc(CS)[nH]c2cc1C`, the growth in [1] is 97.1%; in [2], 93.1%; in [3], 76.4%; in test [4], 92.7%; in test [5], 93%; in test [6], 88.9%. Besides, the growth in test [7] was 74.7%; in test [8] it was 94.2%; in test [9], 81.6%; in test [10] it was 90.3%; in test [11], 93.9%; in test [12], 76.8%. Also, the growth was 95.7% in [13]; 99% in test [14]; 76.9% in test [15]; 103% in test [16]; 102% in test [17]; 94.6% in [18]. In addition, the figures for the growth in test [19] and in test [20] were 101% and 89.9%, respectively.
On to `CNc1ccc2c(c1)c1ccccc1n2C`, for which the growth in test [1] is 85.2%; in test [2] it was 101%; in test [3], 98.4%; in test [4] it was 100%; in test [5] it was 108%; in test [6], 99.5%. In addition, the growth in test [7] is 92.4%; in test [8] it was 105%; in [9] it was 105%; in test [10] it was 111%; in [11], 102%; in test [12] it was 105%. In addition, the growth in test [13] is 106%; in test [14], 98.5%; in [15], 113%; in test [16], 95.1%; in test [17] it was 98.7%; in test [18] it was 98.1%. In addition, the growth in test [19] is 107%; in [20], 116%.
With `Nc1ccc(SSc2ccc(N)cc2)cc1`, the growth in test [1] was 89.9%; in [2] it was 103%; in [3], 92.5%; in [4], 114%; in test [5], 100%; in test [6], 103%. For the same compound, the growth in [7] is 84.1%; in [8] it was 77.7%; in test [9], 100%; in test [10], 106%; in test [11] it was 111%; in test [13] it was 104%. In addition, the growth in [14] was 82.4%; in test [15] it was 108%; in test [16] it was 106%; in test [17], 82.6%; in [18], 106%; in test [19] it was 86.1%. Further, the growth in test [20] was 97.7%.
With `CN(Cc1cnc2nc(N)nc(N)c2n1)c1ccc(C(=O)NC(CCC(=O)O)C(=O)O)cc1` (centres undefined), the growth in test [1] was 23.4%; in test [2] it was 30.2%; in test [3], 48.6%; in test [4], 43%; in [5], 16.4%; in [6], 37.1%. Moreover, the growth was 29.2% in test [7]; 19.8% in test [8]; 13.7% in test [9]; 58.5% in test [10]; 26.7% in [11]; 18.7% in [12]. In addition, the growth in test [13] is 43.8%; in test [14] it was 82.8%; in [15] it was 46.1%; in test [16], 25.5%; in test [17] it was 20%; in test [18], 22.2%. Moreover, the growth in [19] was 53%; in test [20], 10.9%.
`OC(CNc1ccnc2cc(Cl)ccc12)CNc1ccnc2cc(Cl)ccc12`: the growth in test [1] is 72%; in test [2], 39.3%; in test [3], 52.1%; in test [4], 98.7%; in test [5], 63.5%; in test [6], 77.6%. Also, the growth in [7] was -3.14% (active); in test [8] it was 95.3%; in [9], 95.5%; in test [10], -55.4% (active); in test [11] it was 57.4%; in test [12], 2.44% (active). Also, the growth was -77.9% (active) in test [13]; -56.5% (active) in [14]; 97.4% in [15]; 82.2% in [16]; 71.6% in test [17]; -79.8% (active) in [18]. The figures for the growth in [19] and in test [20] were 93.5% and 20.1%, respectively.
Take `O=Nc1ccccc1N=O`: the growth in test [1] is 71.9%; in test [2] it was 88.5%; in test [3], 84.2%; in test [4], 96%; in test [5], 93.5%; in test [6] it was 107%. Besides, the growth in test [7] is -60.8% (active); in test [8], 86.2%; in [9], 116%; in test [10] it was 83.4%; in test [11], 91.2%; in test [12], 76.4%. Also, the growth in [13] was 74.9%; in test [14], 95.8%; in [15], 101%; in test [16] it was 89.4%; in test [17] it was 85.9%; in [18], 76.2%. Besides, the growth in test [19] was 80.9%; in [20], 81.7%.
